Measurements reported in PubChem BioAssay (NCATS).
“And” between values parts separate entries of the source, which are not always exact repeats. Equal values may be shown once. Records with an inconclusive call do not appear. The source made the active and inactive calls. Calls follow the shape of the dose curve; as a rule, active = well fitted curve in the direction sought with a large enough effect; inconclusive = small, poorly fitted or top-dose-only effect, or another doubt; inactive = no such curve, though single readings can be large; an effect the other way counts as inactive or inconclusive.

Experiments:
[1] = target: Cellular tumor antigen p53 (Homo sapiens) (UniProt P04637); assay: Primary qHTS for small molecule compounds that upregulate eGFP-tagged delta133p53alpha (in N-terminal) cells. (AID 2060322); settings: NCI-H358 eGFP-delta133p53alpha fluorescence, 24 h; activation: hits give high values; also: nearly all actives have a fitted effect of over 75% in size; also: potency is read from the fitted curve at half-maximal effect;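 as to activation: series mostly up to about 56 µM; 0% = DMSO vehicle and 100% = reference activator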
Chain of Cellular tumor antigen p53 (Homo sapiens) (P04637 whole entry, looked up): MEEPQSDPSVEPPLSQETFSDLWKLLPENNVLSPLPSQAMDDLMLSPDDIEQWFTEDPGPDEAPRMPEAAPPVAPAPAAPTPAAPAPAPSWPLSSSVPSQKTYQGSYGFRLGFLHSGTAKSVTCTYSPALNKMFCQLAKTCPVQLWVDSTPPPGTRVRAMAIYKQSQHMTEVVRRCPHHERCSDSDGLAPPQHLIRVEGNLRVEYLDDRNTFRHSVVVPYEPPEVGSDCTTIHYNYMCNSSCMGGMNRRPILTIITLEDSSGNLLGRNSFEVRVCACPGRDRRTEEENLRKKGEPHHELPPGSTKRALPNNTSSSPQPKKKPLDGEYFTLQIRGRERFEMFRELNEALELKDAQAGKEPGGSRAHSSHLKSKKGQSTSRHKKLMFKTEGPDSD
How it was run: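 NCI-H358 cells pre-induced 24 h with 10 ng/ml doxycycline to express N-terminal eGFP-delta133p53alpha, then dosed 24 h at 37C without doxycycline; fixed, Hoechst-stained, GFP intensity by laser scanning cytometry, normalized to DMSO (0%) and 57.5 uM 5-azacytidine (100%).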

[2] = target: Aldehyde dehydrogenase, mitochondrial (Homo sapiens) (UniProt P05091); assay: qHTS for Inhibitors of the Aldehyde Dehydrogenase Family (ALDH2) Primary screen (AID 2061308);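 also: plate controls were vehicle for no effect and reference inhibitor for full effect; nearly all actives have a fitted effect of over 55% in size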
[3] = target: Retinaldehyde dehydrogenase 3 (Homo sapiens) (UniProt P47895); assay: qHTS for Inhibitors of the Aldehyde Dehydrogenase Family (ALDH1A3) Validation screen (AID 2061312); also: % is scaled to controls: 0 for no effect and ±100 for the full control effect; nearly all actives have a fitted effect of over 45% in size
[4] = target: Retinaldehyde dehydrogenase 3 (Homo sapiens) (UniProt P47895); assay: qHTS for Inhibitors of the Aldehyde Dehydrogenase Family (ALDH1A3) Primary screen (AID 2061315);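 also: plate controls were DMSO vehicle for no effect and reference inhibitor for full effect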

CCN(CC)C(=O)Nc1ccc(OCC(O)CNC(C)(C)C)c(C(C)=O)c1 (stereo not given)
inactive: activation [1] -6.69% and 4.3% | Potency [2] | Potency [3] | Potency [4]

Cn1c2ccc(F)cc2c2c(C(=O)N3CCCC3)cn(-c3ccccc3)c(=O)c21
inactive: activation [1] -5.25% | Potency [2] | Potency [3] | Potency [4]

C=C[C@]1(C)C[C@@H](OC(=O)CSC2C[C@H]3CC[C@@H](C2)N3C)[C@]2(C)[C@H](C)CC[C@]3(CCC(=O)[C@H]32)[C@@H](C)[C@@H]1O (stereo not given in full)
inactive: activation [1] 0.477% | Potency [2] | Potency [3] | Potency [4]

COc1cccc(-c2ccc([C@@H](Oc3cc(-c4ccc(C[C@H](N)C(=O)O)cc4)nc(N)n3)C(F)(F)F)cc2)c1
inactive: activation [1] -13.4% | Potency [2] | Potency [3] | Potency [4]

CN(CCc1ccc(Nc2ncc(-c3cccnc3)s2)cc1)Cc1ccccc1
inactive: activation [1] -8.59% | Potency [2] | Potency [3] | Potency [4]

CC(C)c1ccc(NC(=O)Cn2cnc3c2c(=O)n(C)c(=O)n3C)cc1
inactive: activation [1] -14.8% | Potency [2] | Potency [3] | Potency [4]

CC(C)C(CO)Nc1nc(Nc2cc(N)cc(Cl)c2)c2ncn(C(C)C)c2n1 (stereo not given)
inactive: Potency [2] | Potency [3] | Potency [4]
active: Potency [1] 30.1 µM

CCCC(N[C@@H](C)C(=O)N1[C@H](C(=O)O)C[C@@H]2CCCC[C@@H]21)C(=O)OCC (stereo not given in full)
inactive: activation [1] 2.39% | Potency [2] | Potency [3] | Potency [4]

CC(C)(N)c1ncc(-c2ccc(OC(F)(F)F)cc2)[nH]1
inactive: activation [1] -2.86% | Potency [2] | Potency [3] | Potency [4]

O=C(OC1CN2CCC1CC2)N1CCc2ccccc2C1c1ccccc1 (stereo not given)
inactive: activation [1] -3.82% | Potency [2] | Potency [3] | Potency [4]

CC(C)NCC(C(=O)N1CCN(c2ncnc3c2C(C)CC3O)CC1)c1ccc(Cl)cc1 (stereo not given)
inactive: activation [1] 0.955% | Potency [2] | Potency [3] | Potency [4]

CCN(CC)Cc1ccc(C(=O)N(CCc2ccccc2OC)[C@@H]2CCNC2)cc1
inactive: activation [1] 3.34% | Potency [2] | Potency [3] | Potency [4]

CCNC(=O)C1CC(F)(c2ccc(CN3CCCC3)c(F)c2)C1 (stereo not given)
inactive: activation [1] -9.07% | Potency [2] | Potency [3] | Potency [4]

O=C(CNC(=O)c1cccc(C(F)(F)F)c1)N[C@@H]1CCN(Cc2ccc(Cl)cc2)C1
inactive: activation [1] -2.86% | Potency [2] | Potency [3] | Potency [4]

Cc1noc(C)c1-c1cc(O)cc(C(O)c2ccccc2)c1 (stereo not given)
inactive: activation [1] 10.1% | Potency [2] | Potency [3] | Potency [4]

CCC[C@@]1(CCc2ccccc2)CC(O)=C([C@H](CC)c2cccc(NS(=O)(=O)c3ccc(C(F)(F)F)cn3)c2)C(=O)O1
inactive: activation [1] -3.82% | Potency [2] | Potency [3] | Potency [4]

COc1cc2nc(N3CCN(C(=O)COc4c(OC)cccc4C(C)C)CC3)nc(N)c2cc1OC
inactive: activation [1] -11% | Potency [2] | Potency [3] | Potency [4]

O=C(c1c2ccccc2cc2ccccc12)N1CCC(N2CCC[C@@H](C(=O)N3CCOCC3)C2)CC1
inactive: activation [1] -1.91% | Potency [2] | Potency [3] | Potency [4]

CC1CCN(c2cc(NC(=O)c3ccccc3)ncn2)CC1
inactive: activation [1] 22.4% | Potency [2] | Potency [3] | Potency [4]

CNc1ccc([N+](=O)[O-])c(Nc2ccc3[nH]ncc3c2)n1
inactive: Potency [2] | Potency [3] | Potency [4]
active: Potency [1] 10.7 µM

NC(=O)c1cccc2cn(-c3ccc(C4CCCNC4)cc3)nc12 (stereo not given)
inactive: activation [1] 26.7% | Potency [2] | Potency [3] | Potency [4]

OC1CCC(Nc2nc(-c3ccccc3)nc3[nH]ccc23)CC1 (stereo not given)
inactive: activation [1] -8.11% | Potency [2] | Potency [3] | Potency [4]

Cc1ccccc1C(=O)Nc1ccc(C(=O)N2CCCC(N(C)C)c3ccccc32)cc1 (stereo not given)
active: Potency [1] 3.89 µM
inactive: Potency [2] | Potency [3] | Potency [4]

O=C(Nc1cccc(C(F)(F)F)c1)Nc1ccc(Br)cc1-c1nn[nH]n1
inactive: activation [1] -5.73% | Potency [2] | Potency [3] | Potency [4]

COc1cccc(N2CCN(C3=Nc4c(F)cccc4[C@H](CC(=O)O)N3c3cc(C(F)(F)F)ccc3OC)CC2)c1
inactive: activation [1] -5.73% | Potency [2] | Potency [3] | Potency [4]

Cc1ccnc(NC(=O)C(C)c2cccc(C(=O)c3ccccc3)c2)c1 (stereo not given)
inactive: activation [1] -19.6% | Potency [2] | Potency [3] | Potency [4]

O=C(N[C@H](Cc1ccccc1)C(=O)O)c1sc2cc(F)ccc2c1Cl
inactive: activation [1] -9.55% | Potency [2] | Potency [3] | Potency [4]

c1ccc(C(OC2CCN(CCCc3nn[nH]n3)CC2)c2ccccc2)cc1
inactive: activation [1] -4.77% | Potency [2] | Potency [3] | Potency [4]

Cc1ccc(-c2c(-c3nn(C)c4ncnc(N5CC[C@H](N6CCCCC6)C5)c34)cnn2C)cc1
inactive: activation [1] 0.477% | Potency [2] | Potency [3] | Potency [4]

CN(C)C(=O)C(O)C(Cc1ccccc1)NC(=O)c1cc2cc(Cl)ccc2[nH]1 (stereo not given)
inactive: activation [1] -1.43% | Potency [2] | Potency [3] | Potency [4]

COC(=O)N1CCC(n2ncc3c(N4CCOCC4)nc(-c4ccc(NC(=O)NC5CC5)cc4)nc32)CC1
inactive: activation [1] 12.4% | Potency [2] | Potency [3] | Potency [4]

CCOC(=O)C(CCc1ccccc1)NC1CCCN2CCCC(C(=O)O)N2C1=O (stereo not given)
inactive: activation [1] -9.55% | Potency [2] | Potency [3] | Potency [4]

Nc1c(-c2ccccc2)nc(Cl)c2c(O)n[nH]c(=O)c12
inactive: activation [1] -1.91% | Potency [2] | Potency [3] | Potency [4]

CCOc1ccc(-c2nc(-c3cccc4c3CCC4NCCO)no2)cc1OCC (stereo not given)
inactive: activation [1] -0.955% | Potency [2] | Potency [3] | Potency [4]

CCOc1ccc(NC(=S)N2CCC(C(O)(c3ccccc3)c3ccccc3)CC2)cc1
inactive: activation [1] -0.955% | Potency [2] | Potency [3] | Potency [4]

CN1CCN(c2nc(-c3ccc(C(=O)NC4(C(=O)NCC#N)CCCCC4)cc3)cs2)CC1
inactive: activation [1] -19.1% | Potency [2] | Potency [3] | Potency [4]

CN1CCC(NC(=O)c2cc(-c3c(O)cc(O)cc3Oc3ccc([N+](=O)[O-])cc3)on2)CC1
inactive: activation [1] 5.25% | Potency [2] | Potency [3] | Potency [4]

Cc1cc(-n2c(=O)[nH]c(=O)n(C)c2=O)ccc1Oc1ccc(SC(F)(F)F)cc1
inactive: activation [1] -10.5% | Potency [2] | Potency [3] | Potency [4]

COc1c(F)cccc1C(=O)N1C[C@@H](C)CC[C@H]1CNc1ccc(Br)cn1
inactive: activation [1] -8.59% | Potency [2] | Potency [3] | Potency [4]

CC(C)C(=O)c1cn(CC(=O)COc2ccc(Oc3ccccc3)cc2)c2ccc(C(=O)O)cc12
inactive: activation [1] 6.68% | Potency [2] | Potency [3] | Potency [4]

CC(C)NC(=O)c1ccc(C#Cc2ccncc2)cn1
inactive: activation [1] 14.8% | Potency [2] | Potency [3] | Potency [4]

C=CCCN1CCC2(CC1)CN(C(=O)c1c(F)cccc1F)c1ccc(Cl)cc12
inactive: activation [1] 8.11% | Potency [2] | Potency [3] | Potency [4]

O=S(=O)(Nc1cc(Cl)c(Oc2cnc3ccccc3c2)c(Cl)c1)c1ccc(Cl)cc1Cl
inactive: activation [1] -4.77% | Potency [2] | Potency [3] | Potency [4]

CN(C)CCCOc1nn(Cc2ccccc2)c2ccccc12
inactive: activation [1] 8.47% and -14.3% | Potency [2] | Potency [3] | Potency [4]

CCOC(=O)N1CCC(NCCNC(=O)c2ccccc2C)CC1
inactive: activation [1] 6.68% | Potency [2] | Potency [3] | Potency [4]

COc1ccc2c(c1O[C@H]1CCNC1)CCC2
inactive: activation [1] -0.955% | Potency [2] | Potency [3] | Potency [4]

c1ccc(CN(CC2=NCCN2)c2ccccc2)cc1
inactive: activation [1] 0.837% and -3.82% | Potency [2] | Potency [3] | Potency [4]

C[C@@H](N[C@H]1CCCC[C@@H]1NC(=O)c1ccc(Cl)cc1)c1cccc2ccccc12
inactive: activation [1] 21.5% | Potency [2] | Potency [3] | Potency [4]

CN1CCC(Nc2nc(Nc3ccc(Oc4ccccc4)cc3)c3c(=O)[nH]cc(Br)c3n2)CC1
inactive: Potency [2] | Potency [3] | Potency [4]
active: Potency [1] 10.7 µM

Nc1nc(COC(=O)c2ccc([N+](=O)[O-])cc2)nc(Nc2ccccc2)n1
inactive: activation [1] 0.477% | Potency [2] | Potency [3] | Potency [4]

CCCCOc1cc(C(=O)OCCN(CC)CC)ccc1N
inactive: activation [1] -2.82% and 0% | Potency [2] | Potency [3] | Potency [4]

CC(C)c1c(NC(=O)Nc2ccc(Cl)cc2)c(=O)n(-c2ccccc2)n1C
inactive: activation [1] 9.07% | Potency [2] | Potency [3] | Potency [4]

O=C(Nc1ccccc1)N1CCN(c2nc(-c3ccccc3)ns2)CC1
inactive: activation [1] -13.8% | Potency [2] | Potency [3] | Potency [4]

Oc1ccc(-c2cnc3ccc(NCc4ccco4)nn23)cc1
inactive: Potency [2] | Potency [3] | Potency [4]
active: Potency [1] 26.9 µM

N[C@@H](CC(=O)N1CCn2c(nnc2C(F)(F)F)C1)Cc1[nH]nc2c(F)c(F)ccc12
inactive: activation [1] -3.82% | Potency [2] | Potency [3] | Potency [4]

CC(=O)Nc1cccc(Nc2ncnc(N3CCC(OCc4ccc(OC(F)(F)F)cc4)CC3)n2)c1C
inactive: activation [1] -6.21% | Potency [2] | Potency [3] | Potency [4]

CNC(=O)COC(=O)NCCC1CCN(c2cccc(C)n2)CC1
inactive: activation [1] 6.21% | Potency [2] | Potency [3] | Potency [4]

C[C@@H](NC(=O)[C@H](O)c1cc(F)cc(F)c1)C(=O)N[C@@H]1C(=O)N(C)c2ccccc2-c2ccccc21
inactive: activation [1] -6.21% | Potency [2] | Potency [3] | Potency [4]

COc1ccc(CCN(C)CCCOc2nsc(-c3ccccc3)n2)cc1OC
inactive: activation [1] 13.4% | Potency [2] | Potency [3] | Potency [4]

NS(=O)(=O)c1ccc(NC(=O)Nc2ccc(F)cc2)cc1
inactive: activation [1] -7.64% | Potency [2] | Potency [3] | Potency [4]
